Shown are actives, neighbours in structure and some others; about 2.8% of the full set was active somewhere.
KLK7 zymogen act – proKLK7 zymogen activators, primary screen, biochemical, fluorescence intensity; Kallikrein-7 (Homo sapiens), P49862; purified proKLK7, EDANS-DABCYL substrate fluorescence; 100% is mature enzyme control, 0% vehicle; activation, % at 7 µM; 370,000 compounds, 0.9% hits; AID 652039, 2013;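 active = activation above the mean of all tested compounds plus 3 SD, computed per campaign excluding outliers beyond control limits, cut at about 13% in these data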
Target sequence (P49862 whole entry, looked up): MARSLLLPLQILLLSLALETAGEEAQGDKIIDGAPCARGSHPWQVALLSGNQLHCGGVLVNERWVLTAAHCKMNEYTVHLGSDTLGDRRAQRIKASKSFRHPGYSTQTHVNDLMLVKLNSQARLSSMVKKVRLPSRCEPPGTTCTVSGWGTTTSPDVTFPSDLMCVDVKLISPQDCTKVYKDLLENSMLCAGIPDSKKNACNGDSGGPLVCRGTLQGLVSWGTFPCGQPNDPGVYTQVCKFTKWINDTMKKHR
SMARCA2 activ – SMARCA2 (BRM) function activators, primary screen, cell-based, luminescence, high throughput; activation, % at 9.1 µM; MG213 cells, MMTV-luciferase reporter, dexamethasone, overnight; 370,000 compounds, 1% hits; in the data active = activation above about 7.8%
MsrA inh – bovine MsrA enzyme inhibitors, primary screen, biochemical, absorbance, HTS. inhibition, % at 15.5 µM. purified bovine MsrA, absorbance read-out. Methionine sulfoxide reductase A (Bos taurus). 360,000 compounds, 0.75% hits. AID 651718, 2012
bovine MsrA act – bovine MsrA enzyme activators, primary screen, biochemical, absorbance, HTS | purified bovine MsrA, absorbance read-out | Methionine sulfoxide reductase A (Bos taurus) | AID 602163, 2012 | 360,000 compounds, 0.3% hits | activation, % at 10.6 µM; in the data active = activation above about 7.5%
MsrA inh confirm – bovine MsrA inhibitors, retest, confirmation, biochemical, absorbance, HTS | inhibition, % at 15.5 µM | purified bovine MsrA, absorbance read-out | 2,300 compounds, 41% hits | AID 651822, 2012 | shares compounds with MsrA inh;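 also: coupled to thioredoxin reductase with NADPH and selenocystamine and DMSO as substrate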
Numbers stand for hits; i = inactive; nt = not tested or not shown. Rule as the data show it, unless noted: active = inhibition above about 4.5%; inactive = the rest.

SMILES	KLK7 zymogen act	SMARCA2 activ	MsrA inh	bovine MsrA act	MsrA inh confirm
Cc1ccc(N2C(=O)c3ccccc3C2C(=O)c2ccc(O)cc2O)cc1 (configuration not stated)	i	i	6.2	i	6.0
Cc1cccc(NC(=O)CSc2nnc(-c3ccco3)c(-c3ccco3)n2)c1C	nt	nt	nt	i	nt
COc1cc(/C=N/NC(N)=O)cc([N+](=O)[O-])c1O	i	i	4.7	i	i
O=Cc1cc([N+](=O)[O-])ccc1N1CCOCC1	i	i	i	i	nt
Cc1ccc(S(=O)(=O)N2C[C@H]3C(=O)C[C@@H]4C(=O)N(c5ccccc5)C(=O)[C@@H]4[C@@H]3C[C@H]2c2cccc(Cl)c2)cc1	i	i	i	i	nt
Cc1nc2c(C)cccn2c(=O)c1NC(=O)COc1ccccc1	i	i	i	i	nt
Cc1cc(C(=O)N/N=C/C=C/c2ccccc2)n[nH]1	i	i	5.8	i	5.1
COC(=O)[C@@]12CCCCC=C1N(CCc1ccc(Cl)cc1)C(=O)[C@H]2CC(=O)NCc1cccc(C(F)(F)F)c1	i	i	nt	nt	nt
O=C(O)c1cc(-c2ccc(/C=N/N3C(=O)C4C5C=CC(CC5)C4C3=O)o2)ccc1Cl (configuration not stated)	i	i	7.4	i	5.8
O=C(O)c1cccc(Cn2c(Cl)c(/C=N/NC(=O)c3cc4ccccc4cc3O)sc2=O)c1	i	i	4.9	i	5.6
Cc1[nH]nc2c(=S)[nH]c(=O)[nH]c12	i	i	i	i	nt
O=C(O)CC/C(=N\Nc1ccc(S(=O)(=O)N2CCCC2)cc1[N+](=O)[O-])c1cccs1	i	i	4.8	i	i
CCOC(=O)C1=C(CSc2nc(CC)c(C)cc2C#N)OC(N)=C(C#N)C1c1ccc(OC)cc1 (configuration not stated)	i	i	i	i	nt
CCCC1=[N+](CC(=O)c2ccccc2)CCn2c(C)ccc21	i	i	5.2	i	4.6
O=c1[nH]c2ccccc2c(=O)c2ccccc12	i	i	i	i	nt
CCn1cc(/C=C(\NC(=O)c2cc(OC)c(OC)c(OC)c2)C(=O)NCCN2CCOCC2)c2ccccc21	i	i	i	i	nt
NS(=O)(=O)c1ccc(N/N=C/c2ccccn2)c([N+](=O)[O-])c1	i	i	5.9	i	i
O=c1[nH]c(-[n+]2ccccc2)c(/C=N/N=C(\[O-])c2ccccc2)s1	i	i	5.0	i	5.2
CC(=O)c1c(OC(=O)c2ccc(C)cc2)c2ccccc2n1C	i	i	i	i	nt
Cc1cc2ncc(-c3ccccc3)nc2cc1C	i	i	i	i	nt
C=CCN=C1NC(c2ccc(Cl)cc2)C(C(=O)OC)=C(C)N1C (configuration not stated)	i	i	i	nt	nt
COc1cc(/C=N/NC(=S)Nc2cccc(C(=O)O)c2)cc(OC)c1OC	i	i	5.1	i	i
O=C(Nc1ccc(-c2nc3ccccc3o2)c(O)c1)c1cc(-n2cnnc2)ccc1Cl	i	i	4.8	i	i
Cc1ccn2c(=O)c(NC(=O)COc3ccccc3)c(C)nc2c1	i	i	4.9	i	i
Cc1ccccc1/C=N/Nc1nc2ccccc2[nH]1	i	i	i	i	nt
SMILES	KLK7 zymogen act	SMARCA2 activ	MsrA inh	bovine MsrA act	MsrA inh confirm
Cn1cnnc1SCc1ccc(C(=O)N/N=C/c2cccs2)cc1	i	i	4.7	i	i
O=C(O)c1cccc(Cn2c(Cl)c(/C=N/NC(=O)c3ccccc3)sc2=O)c1	i	i	5.7	i	5.1
CCN(Cc1cn(Cc2ccccc2)nn1)S(=O)(=O)c1ccc(F)cc1Br	i	i	nt	nt	nt
COc1cc(C(=O)N/N=C/c2sccc2C)cc(OC)c1OC	i	i	5.1	i	i
Nc1[nH]c(C(=O)c2ccc(Br)cc2)c(-c2ccc(Br)cc2)c1C(=O)NCc1cccc2ccccc12	i	i	i	nt	nt
COc1cc(C(=O)N/C(=C\c2cn(C)c3ccccc23)C(=O)NCCN2CCOCC2)cc(OC)c1OC	i	i	5.3	i	i
O=C(CC1SCCNC1=O)NCc1ccccc1 (configuration not stated)	i	i	i	i	nt
CC(=O)N(C)c1nnc(-c2cnccn2)s1	i	i	i	i	nt
CCOC(=O)/C(C#N)=C/Nc1cc(F)ccc1C	i	i	5.8	i	i
Cc1ccc(-n2c(SCC(=O)c3ccc4c(c3)OCO4)nc3ccccc3c2=O)cc1	i	i	nt	nt	nt
Cc1nnc(Nc2ccc(F)cc2)c2ccccc12	i	i	i	i	nt
c1coc(-c2cc3nc(NC4CCCCC4)ccn3n2)c1	i	i	i	i	nt
CC1=C(C#N)C(c2cccnc2)C2=C(N1)c1ccccc1C2=O (configuration not stated)	i	i	i	i	nt
CCc1cc(C(=O)Cc2nc3ccccc3[nH]2)c(O)cc1O	i	i	5.0	i	i
Cc1ccnc(NS(=O)(=O)c2ccc(NC(=O)/C=C/c3cccs3)cc2)n1	i	i	5.9	i	i
CCCCOCCCNC(=O)C[C@@H]1C(=O)N(CCc2ccc(Cl)cc2)C2=CCCCC[C@]21C(=O)OC	i	i	nt	nt	nt
C(=N\n1cnnc1)/c1nc2ccccc2[nH]1	i	i	4.9	i	i
Cc1ccc(C(=O)C2=C(O)C(=O)N(CCCN3CCOCC3)C23C(=O)N(C)c2ccccc23)o1 (configuration not stated)	i	i	10.2	i	6.2
O=C(N/N=C/c1sc(N2CCOCC2)nc1-c1ccccc1)c1ccc(O)cc1	i	i	17	i	10
N#Cc1c(/N=C/c2ccc(-c3ccc(C(=O)O)c(Cl)c3)o2)sc2c1CCCC2	i	i	7.0	i	i
C=CCN1[C@H](C)COc2cc(N3CCSCC3)ccc2S1(=O)=O	i	i	nt	nt	nt
O=C(Nc1ccc(Cl)cc1)OC1CCC12CCC(c1ccccc1)CC2 (configuration not stated)	i	i	nt	nt	nt
COc1ccc(N=Cc2c(C)[nH][nH]c2=O)cc1	i	i	5.4	i	i
COc1cc2cc(C(=O)N/N=C/c3ccc(F)cc3)[nH]c2cc1OC	i	i	4.8	i	6.0
CC(C)C[C@@H]1Cc2[nH][nH]c(=O)c2[C@H](C)O1	i	i	i	i	nt
SMILES	KLK7 zymogen act	SMARCA2 activ	MsrA inh	bovine MsrA act	MsrA inh confirm
CCC(NC(=O)Cc1c(C)c2cc3c(cc2oc1=O)OC(C)(C)CC3)C(=O)O (configuration not stated)	i	i	5.2	i	i
Cn1c(=O)c2c(nc(N/N=C/c3ccco3)n2C)n(C)c1=O	i	i	6.2	i	6.8
CC(=O)NCc1ccc(S(=O)(=O)N/N=C/c2ccc(N(C)C)cc2)cc1	i	i	5.6	i	i
CC(C)Cn1cc(C(=O)NCCCN2CCCC2=O)c2c3ccccc3n(C)c2c1=O	i	i	4.9	i	i
CCCCn1c(N)c(N(CCOC)C(=O)c2ccc(N3CCCC3)c([N+](=O)[O-])c2)c(=O)[nH]c1=O	i	i	i	i	nt
COc1ccc(N/N=C(\C=N\O)C(=O)c2ccc(OC)cc2)cc1	i	i	11	i	5.0
Cc1[nH]c2ccccc2c1CC(=O)Nc1ccc(Nc2cccnc2)c(-c2ccc(-c3ccccc3)cc2F)c1	i	i	i	nt	nt
N#Cc1ccccc1OCC(=O)Nc1cc(S(=O)(=O)N2CCCCC2)ccc1N1CCOCC1	i	i	i	i	nt
Cc1cc(OCC(=O)OCC(=O)c2ccc[nH]2)ccc1Cl	i	i	i	i	nt
COc1cccc(N=CC2=C(O)CC(C)(C)CC2=O)c1	i	i	6.2	i	i

Source: PubChem (The Scripps Research Institute Molecular Screening Center)
